# Test results as given in article PMC7862700, “An all-to-all approach to the identification of sequence-specific readers for epigenetic DNA modifications on cytosine”.
# What was measured:
# Assay in all cases: DAPPL (digital affinity profiling via proximity ligation, sequencing); 10 mM Tris-HCl pH 7.5, 50 mM NaCl, 1 mM DTT, 4% glycerol, room temperature, 30 min; GST-TFs on glutathione beads, 16-mer random dsDNA library, 0.1% formaldehyde crosslink after washing; high values mean tight binding
# Settings in all cases: protein: recombinant; tags: N-terminal GST; dsDNA, one strand shown
# FLI1 = target: T1, FLI1 (Homo sapiens, UniProt Q01543 1-452)
# T1 sequence: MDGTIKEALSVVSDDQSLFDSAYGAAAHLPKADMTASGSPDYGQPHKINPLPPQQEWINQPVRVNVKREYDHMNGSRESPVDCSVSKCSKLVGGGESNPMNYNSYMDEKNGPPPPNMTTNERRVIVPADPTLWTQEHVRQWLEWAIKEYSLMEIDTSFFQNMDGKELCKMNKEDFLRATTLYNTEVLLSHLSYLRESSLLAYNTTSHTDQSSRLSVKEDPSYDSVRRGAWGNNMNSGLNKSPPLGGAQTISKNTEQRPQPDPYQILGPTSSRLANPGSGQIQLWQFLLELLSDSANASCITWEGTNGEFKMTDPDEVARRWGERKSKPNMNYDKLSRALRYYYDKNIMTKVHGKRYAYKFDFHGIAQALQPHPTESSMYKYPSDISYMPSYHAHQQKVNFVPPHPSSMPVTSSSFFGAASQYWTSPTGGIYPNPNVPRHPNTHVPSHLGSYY
# Summary of the method: (§1)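 Binding signal is given per hexamer as its read frequency for a factor divided by its frequency in the tag-only sample. GST-fused human transcription factors were expressed in yeast, captured on glutathione beads, barcoded with DNA and pooled with that sample, then incubated with 200 nmole of a 16-mer random double-stranded DNA library in Tris/NaCl/DTT/glycerol buffer for 30 min at room temperature. The pools were then washed, crosslinked, proximity-ligated, amplified by PCR and sequenced on an Illumina NextSeq500.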
# ELK1 = target: T2, ELK1 (Homo sapiens, UniProt P19419 1-428)
# T2 sequence: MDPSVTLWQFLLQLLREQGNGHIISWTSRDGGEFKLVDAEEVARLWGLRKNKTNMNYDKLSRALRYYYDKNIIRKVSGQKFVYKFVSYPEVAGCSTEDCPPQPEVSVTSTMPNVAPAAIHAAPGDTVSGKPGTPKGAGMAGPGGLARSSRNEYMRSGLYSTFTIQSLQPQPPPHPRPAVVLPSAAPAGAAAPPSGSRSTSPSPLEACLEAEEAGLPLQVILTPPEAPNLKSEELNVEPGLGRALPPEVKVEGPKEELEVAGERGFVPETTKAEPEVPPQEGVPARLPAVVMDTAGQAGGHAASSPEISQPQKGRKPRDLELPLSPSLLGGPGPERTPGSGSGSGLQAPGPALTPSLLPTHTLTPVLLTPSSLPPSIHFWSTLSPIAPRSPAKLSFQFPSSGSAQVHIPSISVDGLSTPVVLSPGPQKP
# Summary of the method: as §1
# GABPA = target: T3, GABPA (Homo sapiens, UniProt Q06546 1-454)
# T3 sequence: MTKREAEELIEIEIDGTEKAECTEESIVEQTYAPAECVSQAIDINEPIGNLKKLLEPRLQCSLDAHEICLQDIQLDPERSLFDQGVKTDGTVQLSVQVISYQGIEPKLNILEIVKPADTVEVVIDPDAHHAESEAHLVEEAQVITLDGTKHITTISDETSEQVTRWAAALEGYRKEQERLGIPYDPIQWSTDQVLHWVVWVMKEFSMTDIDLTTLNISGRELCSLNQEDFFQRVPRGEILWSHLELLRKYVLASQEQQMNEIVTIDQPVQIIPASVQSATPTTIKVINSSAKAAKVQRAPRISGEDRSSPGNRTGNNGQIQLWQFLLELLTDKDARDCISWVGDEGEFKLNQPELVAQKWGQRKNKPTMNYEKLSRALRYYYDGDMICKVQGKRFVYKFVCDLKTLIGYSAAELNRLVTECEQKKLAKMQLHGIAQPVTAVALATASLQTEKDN
# Summary of the method: as §1
# ERG = target: T4, ERG (Homo sapiens, UniProt P11308 1-479)
# T4 sequence: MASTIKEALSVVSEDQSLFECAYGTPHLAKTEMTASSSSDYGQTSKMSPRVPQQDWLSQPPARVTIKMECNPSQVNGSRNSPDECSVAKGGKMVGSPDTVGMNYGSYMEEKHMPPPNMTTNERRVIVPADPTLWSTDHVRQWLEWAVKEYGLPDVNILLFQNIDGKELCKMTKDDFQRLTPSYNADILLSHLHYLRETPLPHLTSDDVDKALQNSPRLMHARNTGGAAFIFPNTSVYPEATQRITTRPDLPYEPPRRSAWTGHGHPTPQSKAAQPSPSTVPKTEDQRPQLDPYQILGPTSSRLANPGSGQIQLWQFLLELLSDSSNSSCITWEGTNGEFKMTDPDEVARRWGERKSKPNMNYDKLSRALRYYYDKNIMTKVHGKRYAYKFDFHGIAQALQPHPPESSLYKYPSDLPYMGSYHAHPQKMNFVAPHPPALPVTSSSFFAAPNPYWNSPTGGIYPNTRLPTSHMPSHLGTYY
# Summary of the method: as §1
# ELF1 = ELF1 (Homo sapiens, UniProt P32519 1-619)
# Summary of the method: as §1
# EHF = target: T5, EHF (Homo sapiens, UniProt Q9NZC4 1-300)
# T5 sequence: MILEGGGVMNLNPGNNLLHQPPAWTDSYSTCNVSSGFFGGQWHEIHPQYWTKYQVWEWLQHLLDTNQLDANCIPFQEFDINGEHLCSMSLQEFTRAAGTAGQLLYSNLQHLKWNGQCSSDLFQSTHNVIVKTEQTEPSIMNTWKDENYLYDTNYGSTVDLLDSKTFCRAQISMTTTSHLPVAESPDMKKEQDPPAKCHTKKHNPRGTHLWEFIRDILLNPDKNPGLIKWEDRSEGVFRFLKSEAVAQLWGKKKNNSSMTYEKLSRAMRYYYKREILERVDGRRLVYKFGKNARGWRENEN
# Summary of the method: as §1
# SPI1 = SPI1 (Homo sapiens, UniProt P17947 1-270)
# Summary of the method: as §1
# SPIB = SPIB (Homo sapiens, UniProt Q01892 1-262)
# Summary of the method: as §1
# ELK3 = target: T6, ELK3 (Homo sapiens, UniProt P41970 1-407)
# T6 sequence: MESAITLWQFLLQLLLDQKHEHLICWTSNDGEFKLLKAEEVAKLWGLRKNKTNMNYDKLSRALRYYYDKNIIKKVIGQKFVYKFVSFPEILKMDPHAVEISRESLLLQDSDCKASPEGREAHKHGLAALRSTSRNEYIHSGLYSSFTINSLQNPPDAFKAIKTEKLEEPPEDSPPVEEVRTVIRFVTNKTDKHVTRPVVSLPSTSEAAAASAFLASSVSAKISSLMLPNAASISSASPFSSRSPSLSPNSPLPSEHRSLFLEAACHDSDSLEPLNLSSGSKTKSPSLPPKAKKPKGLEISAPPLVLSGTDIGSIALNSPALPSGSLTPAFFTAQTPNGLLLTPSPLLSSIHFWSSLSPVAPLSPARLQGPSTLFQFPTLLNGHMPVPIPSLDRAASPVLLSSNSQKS
# Summary of the method: as §1
# FEV = target: T7, FEV (Homo sapiens, UniProt Q99581 1-238)
# T7 sequence: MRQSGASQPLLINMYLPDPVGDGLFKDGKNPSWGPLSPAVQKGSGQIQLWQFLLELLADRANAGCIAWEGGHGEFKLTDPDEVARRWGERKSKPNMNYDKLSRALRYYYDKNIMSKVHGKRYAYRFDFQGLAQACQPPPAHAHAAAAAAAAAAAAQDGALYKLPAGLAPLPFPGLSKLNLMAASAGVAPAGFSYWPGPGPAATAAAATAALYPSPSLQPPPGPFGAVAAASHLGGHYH
# Summary of the method: as §1
# ETV5 = ETV5 (Homo sapiens, UniProt P41161 1-510)
# Summary of the method: as §1
# SPIC = target: T8, SPIC (Homo sapiens, UniProt Q8N5J4 1-248)
# T8 sequence: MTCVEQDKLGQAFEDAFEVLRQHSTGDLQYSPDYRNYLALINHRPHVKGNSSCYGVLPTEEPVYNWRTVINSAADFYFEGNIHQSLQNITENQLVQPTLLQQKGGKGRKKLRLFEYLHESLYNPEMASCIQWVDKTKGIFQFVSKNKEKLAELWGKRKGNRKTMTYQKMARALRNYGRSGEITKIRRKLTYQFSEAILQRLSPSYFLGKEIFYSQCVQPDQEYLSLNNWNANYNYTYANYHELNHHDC
# Summary of the method: as §1
# ELF4 = ELF4 (Homo sapiens, UniProt Q99607 1-663)
# Summary of the method: as §1
# ETV1 = ETV1 (Homo sapiens, UniProt P50549 1-477)
# Summary of the method: as §1
# ERF = target: T9, ERF (Homo sapiens, UniProt P50548 1-548)
# T9 sequence: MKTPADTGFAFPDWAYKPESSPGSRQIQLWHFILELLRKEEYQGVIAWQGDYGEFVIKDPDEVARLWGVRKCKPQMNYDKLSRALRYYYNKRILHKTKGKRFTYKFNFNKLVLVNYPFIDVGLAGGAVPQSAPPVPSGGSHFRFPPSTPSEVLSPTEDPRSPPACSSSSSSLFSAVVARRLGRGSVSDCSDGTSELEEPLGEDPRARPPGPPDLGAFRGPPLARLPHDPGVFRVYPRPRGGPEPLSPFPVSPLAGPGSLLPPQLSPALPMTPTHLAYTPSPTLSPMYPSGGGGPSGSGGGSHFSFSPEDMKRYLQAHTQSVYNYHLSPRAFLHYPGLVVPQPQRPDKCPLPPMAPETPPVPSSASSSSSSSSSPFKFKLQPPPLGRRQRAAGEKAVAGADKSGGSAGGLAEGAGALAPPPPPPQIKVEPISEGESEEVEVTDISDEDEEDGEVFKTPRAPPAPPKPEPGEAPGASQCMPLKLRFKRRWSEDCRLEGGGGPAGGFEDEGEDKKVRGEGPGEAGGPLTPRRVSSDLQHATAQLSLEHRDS
# Summary of the method: as §1
# ETV3L = target: T10, ETV3L (Homo sapiens, UniProt Q6ZN32 1-361)
# T10 sequence: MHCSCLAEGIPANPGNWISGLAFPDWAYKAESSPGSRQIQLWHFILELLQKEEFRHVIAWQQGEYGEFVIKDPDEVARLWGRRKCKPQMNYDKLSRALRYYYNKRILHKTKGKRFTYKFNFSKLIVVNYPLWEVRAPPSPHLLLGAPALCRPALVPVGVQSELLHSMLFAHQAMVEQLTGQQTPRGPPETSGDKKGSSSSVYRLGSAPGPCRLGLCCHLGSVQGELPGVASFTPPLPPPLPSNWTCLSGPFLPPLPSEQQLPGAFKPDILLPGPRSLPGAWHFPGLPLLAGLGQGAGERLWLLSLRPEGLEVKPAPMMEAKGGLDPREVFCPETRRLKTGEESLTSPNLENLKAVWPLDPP
# Summary of the method: as §1
# ETS2 = target: T11, ETS2 (Homo sapiens, UniProt P15036 1-469)
# T11 sequence: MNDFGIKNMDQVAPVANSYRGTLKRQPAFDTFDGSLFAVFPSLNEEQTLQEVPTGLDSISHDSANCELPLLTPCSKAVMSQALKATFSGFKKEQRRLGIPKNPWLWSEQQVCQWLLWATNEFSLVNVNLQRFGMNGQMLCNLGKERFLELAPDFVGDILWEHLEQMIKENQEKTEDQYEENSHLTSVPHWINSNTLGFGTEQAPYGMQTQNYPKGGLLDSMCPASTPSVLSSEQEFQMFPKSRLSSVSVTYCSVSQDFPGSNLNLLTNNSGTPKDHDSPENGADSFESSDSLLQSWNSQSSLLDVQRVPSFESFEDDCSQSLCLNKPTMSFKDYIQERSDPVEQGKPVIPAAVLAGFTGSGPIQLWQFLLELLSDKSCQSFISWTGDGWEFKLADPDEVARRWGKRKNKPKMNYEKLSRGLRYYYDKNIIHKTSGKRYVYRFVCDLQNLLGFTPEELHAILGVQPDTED
# Summary of the method: as §1
# ELF5 = target: T12, ELF5 (Homo sapiens, UniProt Q9UKW6-2 1-255)
# T12 sequence: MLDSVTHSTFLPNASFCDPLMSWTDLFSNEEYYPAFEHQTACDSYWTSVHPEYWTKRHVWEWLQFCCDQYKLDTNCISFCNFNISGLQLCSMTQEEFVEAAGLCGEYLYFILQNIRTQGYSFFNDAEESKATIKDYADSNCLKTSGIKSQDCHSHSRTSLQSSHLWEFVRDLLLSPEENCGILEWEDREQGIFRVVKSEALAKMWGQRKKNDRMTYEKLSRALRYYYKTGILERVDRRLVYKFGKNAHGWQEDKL
# Summary of the method: as §1
# ETV3 = target: T13, ETV3 (Homo sapiens, UniProt P41162-2 1-143)
# T13 sequence: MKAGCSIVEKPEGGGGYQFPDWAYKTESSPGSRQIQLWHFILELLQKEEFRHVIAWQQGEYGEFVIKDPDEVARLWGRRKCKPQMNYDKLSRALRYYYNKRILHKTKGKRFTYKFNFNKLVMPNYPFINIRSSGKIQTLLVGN
# Summary of the method: as §1
# ETV6 = ETV6 (Homo sapiens, UniProt P41212 1-452)
# Summary of the method: as §1
# ETV6, sequence (P41212 whole entry): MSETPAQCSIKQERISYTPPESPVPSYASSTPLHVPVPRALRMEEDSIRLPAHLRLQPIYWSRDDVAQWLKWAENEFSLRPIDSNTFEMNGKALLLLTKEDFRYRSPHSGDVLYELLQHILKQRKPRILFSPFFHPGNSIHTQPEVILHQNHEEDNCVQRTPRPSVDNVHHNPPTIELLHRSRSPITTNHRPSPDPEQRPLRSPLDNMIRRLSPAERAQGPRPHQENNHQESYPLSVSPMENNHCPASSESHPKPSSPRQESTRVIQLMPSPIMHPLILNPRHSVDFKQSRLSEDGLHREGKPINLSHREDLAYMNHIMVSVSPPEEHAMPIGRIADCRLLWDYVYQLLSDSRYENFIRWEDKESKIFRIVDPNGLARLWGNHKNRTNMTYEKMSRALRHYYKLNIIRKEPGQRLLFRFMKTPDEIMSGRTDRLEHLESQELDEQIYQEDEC
# SPIB, sequence (Q01892 whole entry): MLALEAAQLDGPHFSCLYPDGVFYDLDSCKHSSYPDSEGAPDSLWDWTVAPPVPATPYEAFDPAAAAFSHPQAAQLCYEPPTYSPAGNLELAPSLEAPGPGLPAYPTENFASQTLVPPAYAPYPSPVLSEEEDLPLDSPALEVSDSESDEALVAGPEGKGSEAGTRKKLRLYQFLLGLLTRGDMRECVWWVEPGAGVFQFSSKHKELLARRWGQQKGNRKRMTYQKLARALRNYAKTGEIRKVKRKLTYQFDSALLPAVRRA
# ELF1, sequence (P32519 whole entry): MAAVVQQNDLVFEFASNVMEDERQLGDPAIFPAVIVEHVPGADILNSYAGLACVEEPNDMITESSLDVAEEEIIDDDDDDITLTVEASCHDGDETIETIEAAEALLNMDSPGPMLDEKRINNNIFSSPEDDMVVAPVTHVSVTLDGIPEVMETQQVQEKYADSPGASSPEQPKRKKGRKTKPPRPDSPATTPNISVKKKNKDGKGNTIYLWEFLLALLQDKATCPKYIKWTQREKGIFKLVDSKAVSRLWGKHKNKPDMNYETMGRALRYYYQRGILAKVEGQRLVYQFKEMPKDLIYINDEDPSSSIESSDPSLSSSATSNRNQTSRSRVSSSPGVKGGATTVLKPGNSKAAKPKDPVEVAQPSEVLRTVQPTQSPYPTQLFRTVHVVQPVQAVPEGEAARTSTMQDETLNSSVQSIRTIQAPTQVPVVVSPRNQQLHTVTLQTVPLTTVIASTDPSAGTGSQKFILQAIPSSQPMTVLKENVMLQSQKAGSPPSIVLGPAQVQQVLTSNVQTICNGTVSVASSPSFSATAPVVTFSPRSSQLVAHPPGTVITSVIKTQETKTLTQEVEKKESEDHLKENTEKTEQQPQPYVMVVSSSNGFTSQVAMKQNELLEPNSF
# ETV1, sequence (P50549 whole entry): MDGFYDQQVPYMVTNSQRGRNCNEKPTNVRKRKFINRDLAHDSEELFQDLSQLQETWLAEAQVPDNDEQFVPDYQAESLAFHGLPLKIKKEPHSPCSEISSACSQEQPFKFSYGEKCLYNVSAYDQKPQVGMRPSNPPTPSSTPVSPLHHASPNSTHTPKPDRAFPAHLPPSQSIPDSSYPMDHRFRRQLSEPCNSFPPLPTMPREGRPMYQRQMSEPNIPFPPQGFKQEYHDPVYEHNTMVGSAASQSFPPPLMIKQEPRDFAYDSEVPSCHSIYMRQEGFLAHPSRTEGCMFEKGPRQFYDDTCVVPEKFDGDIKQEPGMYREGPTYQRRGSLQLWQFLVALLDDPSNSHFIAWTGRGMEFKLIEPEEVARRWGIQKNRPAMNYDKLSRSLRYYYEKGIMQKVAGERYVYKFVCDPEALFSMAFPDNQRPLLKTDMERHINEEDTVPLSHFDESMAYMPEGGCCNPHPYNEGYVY
# ELF4, sequence (Q99607 whole entry): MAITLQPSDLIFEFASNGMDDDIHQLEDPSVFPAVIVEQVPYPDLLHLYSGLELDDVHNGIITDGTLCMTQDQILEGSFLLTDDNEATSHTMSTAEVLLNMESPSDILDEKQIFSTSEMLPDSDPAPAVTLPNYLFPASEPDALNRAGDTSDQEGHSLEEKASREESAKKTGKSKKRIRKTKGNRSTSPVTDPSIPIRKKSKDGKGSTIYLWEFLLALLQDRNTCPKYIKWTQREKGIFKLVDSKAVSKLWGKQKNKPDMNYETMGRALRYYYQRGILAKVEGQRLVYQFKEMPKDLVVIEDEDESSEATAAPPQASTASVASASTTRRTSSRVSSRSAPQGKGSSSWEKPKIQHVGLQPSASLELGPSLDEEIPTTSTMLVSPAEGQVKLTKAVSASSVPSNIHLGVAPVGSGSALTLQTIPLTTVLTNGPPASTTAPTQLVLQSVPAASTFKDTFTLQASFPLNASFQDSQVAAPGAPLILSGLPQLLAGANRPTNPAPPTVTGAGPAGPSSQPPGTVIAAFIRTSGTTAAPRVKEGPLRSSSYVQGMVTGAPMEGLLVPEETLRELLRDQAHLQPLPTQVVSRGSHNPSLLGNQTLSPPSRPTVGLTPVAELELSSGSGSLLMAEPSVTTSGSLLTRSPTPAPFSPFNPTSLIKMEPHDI
# ETV5, sequence (P41161 whole entry): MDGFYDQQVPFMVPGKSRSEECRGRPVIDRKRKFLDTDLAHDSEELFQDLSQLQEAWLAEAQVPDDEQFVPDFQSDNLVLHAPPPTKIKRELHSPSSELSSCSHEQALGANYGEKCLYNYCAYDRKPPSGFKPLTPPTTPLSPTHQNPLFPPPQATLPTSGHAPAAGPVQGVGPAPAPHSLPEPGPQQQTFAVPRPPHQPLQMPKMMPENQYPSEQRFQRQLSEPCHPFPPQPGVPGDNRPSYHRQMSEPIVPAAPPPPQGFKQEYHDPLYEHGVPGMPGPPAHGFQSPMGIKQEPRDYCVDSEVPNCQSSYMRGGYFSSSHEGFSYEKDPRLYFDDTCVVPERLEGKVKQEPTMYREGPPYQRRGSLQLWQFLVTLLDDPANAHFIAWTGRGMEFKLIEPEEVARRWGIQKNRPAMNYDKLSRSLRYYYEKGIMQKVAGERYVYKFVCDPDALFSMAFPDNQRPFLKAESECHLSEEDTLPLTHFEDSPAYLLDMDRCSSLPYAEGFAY
sequence,measurement,setting,value
CCACCT,binding signal,FLI1,"1.16 fold enrichment (6-mer frequency, TF over GST control)"
same,binding signal,ELK1,"1.12 fold enrichment (6-mer frequency, TF over GST control)"
same,binding signal,GABPA,"1.1 fold enrichment (6-mer frequency, TF over GST control)"
same,binding signal,ERG,"1.11 fold enrichment (6-mer frequency, TF over GST control)"
same,binding signal,ELF1,"1.15 fold enrichment (6-mer frequency, TF over GST control)"
same,binding signal,EHF,"1.21 fold enrichment (6-mer frequency, TF over GST control)"
same,binding signal,SPI1,"1.11 fold enrichment (6-mer frequency, TF over GST control)"
same,binding signal,SPIB,"1.07 fold enrichment (6-mer frequency, TF over GST control)"
same,binding signal,ELK3,"1.06 fold enrichment (6-mer frequency, TF over GST control)"
same,binding signal,FEV,"1.17 fold enrichment (6-mer frequency, TF over GST control)"
same,binding signal,ETV5,"1.07 fold enrichment (6-mer frequency, TF over GST control)"
same,binding signal,SPIC,"1.19 fold enrichment (6-mer frequency, TF over GST control)"
same,binding signal,ELF4,"1.15 fold enrichment (6-mer frequency, TF over GST control)"
same,binding signal,ETV1,"1.07 fold enrichment (6-mer frequency, TF over GST control)"
same,binding signal,ERF,"1.13 fold enrichment (6-mer frequency, TF over GST control)"
same,binding signal,ETV3L,"1.08 fold enrichment (6-mer frequency, TF over GST control)"
same,binding signal,ETS2,"1.1 fold enrichment (6-mer frequency, TF over GST control)"
same,binding signal,ELF5,"1.09 fold enrichment (6-mer frequency, TF over GST control)"
same,binding signal,ETV3,"1.08 fold enrichment (6-mer frequency, TF over GST control)"
same,binding signal,ETV6,"1.06 fold enrichment (6-mer frequency, TF over GST control)"
